In assay [1] the target is Albumin (Bos taurus) (UniProt P02769). Kind of assay: compounds binding labelled BSA control protein – biochemical, small-molecule microarray, Alexa647 label, 635/667 nm fluorescence, artefact control for SMM control protein annotation, profiling panel (AID 1118).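 Note: score merges 667 nm emission intensity and signal-to-noise per printed compound spot.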 As to conditions: BSA-A647 binding, fluorescence 635 nm, higher = more signal.
Assay [2] is described as follows: probe aXIP binding to arrayed compounds – biochemical, NeuroSMM set, 635/667 nm fluorescence, primary screen (AID 1119).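 Note: probe is the protein aXip251-270 applied at 1 µg/mL to compound-printed slides; binding of probe to printed compounds measured as 667 nm fluorescence plus signal to noise.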 As to conditions: small-molecule microarray, higher = more signal, called active from +8 up or from −8 down.
Assay [3] in a line: probe aNOTCH3 binding on compound microarray – biochemical, small-molecule microarray, 635/667 nm fluorescence, primary screen (AID 1120).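 Note: probe is a biotin-tagged antibody raised against NOTCH3 rather than NOTCH3 protein; score merges spot fluorescence near 667 nm with spot signal to noise.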 As to conditions: higher = more signal.
A short description of assay [4]: probe aNOTCH2 binding on compound microarray – biochemical, small-molecule microarray, 635/667 nm fluorescence, primary screen (AID 1121).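 Note: score merges feature fluorescence read at 667 nm with its signal to noise.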 As to conditions: higher = more signal.
For assay [5], the target named is Carbonic anhydrase 2 (Homo sapiens) (UniProt P00918). Kind of assay: compounds binding carbonic anhydrase 2 – biochemical, small-molecule microarray, Alexa647-labelled CAII, profiling panel (AID 1122). As to conditions: CAII-A647 binding fluorescence, higher = more signal.
Assay [6] is described as follows: COS7 lysate on small-molecule microarray, probe aHis, 635 nm (AID 1123).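 Note: z-score combines 667nm fluorescence intensity with signal-to-noise per printed compound spot.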 As to conditions: COS7 cell lysate, fluorescence, higher = more signal.
A short description of assay [7]: probe aLAP1 signal on lysate-treated microarray – cell lysate, small-molecule microarray, COS7 lysate, primary screen (AID 1124).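 Note: lysate comes from COS7 cells expressing LAP1 and is applied at 0.3 µg/mL; score merges spot fluorescence near 667 nm with signal-to-noise over triplicate slides.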 As to conditions: probe aLAP1, fluorescence, higher = more signal.
Assay [8] has as its system Sam68 (KHDRBS1). Description: compounds binding KHDRBS1 protein – biochemical, small-molecule microarray, 635 nm fluorescence, primary screen (AID 1125).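 Note: score merges 667 nm channel intensity with signal to noise over triplicate slides.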 The settings on record: higher = more signal.
The test system of assay [9] is Chordin-like protein 2 (CHRDL2). Kind of assay: compounds binding chordin-like 2 – biochemical, small-molecule microarray, 635 nm fluorescence, primary screen (AID 1126).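 Note: printed compound slides probed with Chrdl2 protein at 4 µg/mL for 1 h at 4 C; score merges 667 nm emission intensity with signal to noise over three replicate slides.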 As to conditions: fluorescence 635 nm, higher = more signal.
In assay [10] the target is Concanavalin-A (Canavalia ensiformis) (UniProt P02866). Kind of assay: compounds binding concanavalin A lectin – biochemical, small-molecule microarray, Alexa647 label, 635 nm, artefact control for SMM control protein annotation, primary screen (AID 1127).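 Note: z combines 667 nm emission intensity with signal-to-noise across three replicate slides.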 The settings on record: ConA-A647 binding fluorescence, higher = more signal.
Sequence of Concanavalin-A (Canavalia ensiformis) (P02866 whole entry, looked up): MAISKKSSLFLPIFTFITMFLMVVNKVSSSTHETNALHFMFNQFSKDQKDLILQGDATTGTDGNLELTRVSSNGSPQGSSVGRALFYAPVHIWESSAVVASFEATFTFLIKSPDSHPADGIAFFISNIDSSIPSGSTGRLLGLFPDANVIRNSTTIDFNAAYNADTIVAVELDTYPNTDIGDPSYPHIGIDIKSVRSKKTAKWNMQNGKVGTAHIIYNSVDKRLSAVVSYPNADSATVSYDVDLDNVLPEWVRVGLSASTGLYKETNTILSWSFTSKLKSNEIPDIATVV

Calls of active or inactive are those of the source.

14 compounds from PubChem BioAssay can be followed below.

Sequence of Albumin (Bos taurus) (P02769 whole entry, looked up): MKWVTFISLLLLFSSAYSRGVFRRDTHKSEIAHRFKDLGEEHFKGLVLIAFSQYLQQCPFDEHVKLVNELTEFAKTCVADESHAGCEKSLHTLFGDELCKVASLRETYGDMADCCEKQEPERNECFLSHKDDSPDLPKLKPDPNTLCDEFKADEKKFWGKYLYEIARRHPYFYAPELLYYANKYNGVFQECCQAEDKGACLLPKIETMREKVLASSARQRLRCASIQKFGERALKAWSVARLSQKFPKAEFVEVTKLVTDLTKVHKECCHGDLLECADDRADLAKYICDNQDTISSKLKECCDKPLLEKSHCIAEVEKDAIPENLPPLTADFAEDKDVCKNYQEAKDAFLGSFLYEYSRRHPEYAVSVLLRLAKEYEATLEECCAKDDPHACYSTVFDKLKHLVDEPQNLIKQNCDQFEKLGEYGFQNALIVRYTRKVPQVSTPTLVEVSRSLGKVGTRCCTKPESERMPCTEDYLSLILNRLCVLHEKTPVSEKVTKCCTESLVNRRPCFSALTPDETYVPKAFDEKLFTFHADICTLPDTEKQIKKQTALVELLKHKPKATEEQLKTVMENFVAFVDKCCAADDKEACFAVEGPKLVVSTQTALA

Take `[N-]=[N+]=Nc1ccccc1[C@H]1OC(c2ccc(OCCCO)cc2)=N[C@@]1(CCS(=O)(=O)c1ccccc1)C(=O)NCCN1CCOCC1`: the composite z-score in [1] came out at 0.189; in assay [3] it was 0.189; in [4], 0.069; in assay [5], 0.449; in [6], 1.72; in assay [7], 0.503. Besides, the composite z-score turned out to be 1.31 in assay [8], 0.577 in assay [9] and 0.923 in [10]. Besides, the composite Z-score in assay [2] is -0.363 (inactive).

In the case of `O[C@@H](Cc1ccccc1)[C@@H](/C=C/C1CC1)N(CC#Cc1ccccc1)Cc1cccc(Cl)c1`, the composite z-score is -0.22 in assay [1]; -0.376 in assay [3]; -0.117 in assay [4]; -0.245 in assay [5]; -0.359 in [6]; 0.0449 in assay [7]. Moreover, the composite z-score in assay [8] was -0.117; in assay [9], -1.21; in assay [10], -0.403. In addition, in [2], the composite Z-score was 0.889 (inactive).

As for `COCCOC(=O)N1C(=O)[C@@]2(c3cc(C#Cc4ccc(OC)cc4)ccc31)[C@H](c1ccccc1OCCO)N1[C@H](c3ccccc3)[C@H](c3ccccc3)OC(=O)[C@H]1[C@@H]2C(=O)N1CCCCCCC1`, the composite z-score in [1] came out at 0.164; in assay [3] it was 1.81; in assay [4], 0.956; in assay [5] it was 0.934; in assay [6], 2.08; in assay [7], 0.512. Besides, the composite z-score in [8] was 0.484; in [9], 1.43; in [10] it was 0.908. The composite Z-score in assay [2] is 6.24 (inactive).

For `C=CCOC(=O)[C@H]1[C@@H]2C(=O)O[C@@H](c3ccccc3)[C@@H](c3ccccc3)N2[C@@H](c2ccc(OCCOC(=O)[C@H]3C[C@H]4C(=O)N[C@@H](CC(C)C)C(=O)N4[C@H]3c3cccc(OCCO)c3)cc2)[C@]12C(=O)Nc1ccc(I)cc12`, the composite z-score is -0.172 in assay [1]; 0.233 in assay [3]; -0.107 in [4]; 0.518 in assay [5]; 1.15 in assay [6]; 0.239 in assay [7]. The composite z-score was 1.32 in [8], 1.29 in assay [9] and 1.11 in assay [10]. The composite Z-score in [2] was 0.628 (inactive).

As for `CC[C@H]1C2=C3C(CC[C@H]4C(OCc5ccc(F)cc5C(F)(F)F)OC[C@](C)([C@@H]34)N(C(=O)OC(C)(C)C)C2)C(COC)C1COC` (stereo not given in full), the composite z-score is 0.515 in [1]; 0.0851 in assay [3]; -0.0372 in assay [4]; 0.687 in [5]; 1.1 in assay [6]; -0.115 in assay [7]. The composite z-score is 0.0783 in assay [8], -0.882 in assay [9] and 0.401 in assay [10]. For the same compound, the composite Z-score in assay [2] is 0.0377 (inactive).

In the case of `COCCOC(=O)N1C(=O)[C@@]2(c3cc(C#CCNC(N)=O)ccc31)[C@H](C(=O)N1CCc3cc(OC)c(OC)cc3C1)[C@H]1C(=O)O[C@H](c3ccccc3)[C@H](c3ccccc3)N1[C@@H]2c1ccccc1OCCO`, the composite z-score in [1] is 0.577; in assay [3], 0.123; in assay [4], -0.126; in assay [5] it was 0.577; in [6], 1.33; in [7], 0.383. In addition, the composite z-score was 1.29 in assay [8], 0.855 in assay [9] and 0.794 in assay [10]. In addition, the composite Z-score in [2] was -0.0476 (inactive).

With `CCCCO[C@H]1C[C@H]2C(I)=C[C@@H]1C(=O)[C@]21CO1`, the composite z-score was -0.369 in [1]; -0.0311 in assay [3]; -0.25 in assay [4]; -0.302 in assay [5]; -0.196 in [6]; -0.287 in assay [7]. The composite z-score in assay [8] is -0.414; in assay [9], 0.377; in assay [10], 0.267. In addition, the composite Z-score in assay [2] was -0.014 (inactive).

In the case of `CC1CC/C=C\[C@H]2OC34C=CCN(C(C)C)C(=O)[C@H]3N(CCCCCCO)C(=O)[C@@H]4C2C(=O)O1` (stereo not given in full), the composite z-score is -0.0272 in assay [1]; -0.268 in assay [3]; -0.145 in assay [4]; 0.889 in assay [5]; -0.63 in assay [6]; -0.0532 in [7]. The composite z-score is -1.83 in assay [8], -0.607 in [9] and -0.594 in [10]. The composite Z-score in [2] is -0.416 (inactive).

For the compound `CN1C(=O)C2C=CC(C(O)C#Cc3ccccc3)N(Nc3ccccc3)C2C1=O` (stereo not given), the composite z-score was 1.03 in assay [1]; 0.405 in assay [3]; 0.0363 in [4]; 0.663 in [5]; 2.96 in assay [6]; 0.553 in [7]. In addition, the composite z-score in assay [8] was 1.35; in assay [9], -0.0655; in assay [10], 1.09. Moreover, in assay [2], the composite Z-score is -0.0662 (inactive).

In the case of `[N-]=[N+]=NCc1ccccc1[C@@H]1OC(c2ccc(OCCCO)cc2)=N[C@]1(CCS(=O)(=O)c1ccccc1)C(=O)NCC(O)CO` (stereo not given in full), the composite z-score is 0.979 in assay [1]; 0.13 in [3]; 0.208 in assay [4]; 0.526 in [5]; 3.18 in assay [6]; 1.01 in assay [7]. For the same compound, the figures for the composite z-score in [8], in assay [9] and in assay [10] were 1.29, -0.563 and 1.18, respectively. Moreover, in assay [2], the composite Z-score is 0.131 (inactive).

In the case of `C=CCOC(=O)[C@H]1[C@@H]2C(=O)O[C@@H](c3ccccc3)[C@@H](c3ccccc3)N2[C@@H](c2ccc(OCCOC(=O)[C@H]3C[C@H]4C(=O)N[C@@H](CCCCNC(C)=O)C(=O)N4[C@H]3c3ccc(O)cc3)cc2)[C@]12C(=O)Nc1ccccc12`, the composite z-score in assay [1] is -1.06; in assay [3], 0.0076; in assay [4], -0.112; in [5], 0.634; in [6] it was 1.19; in [7], -0.549. For the same compound, the composite z-score was determined as 1.3 in assay [8], 0.998 in assay [9] and 1.16 in assay [10]. Further, the composite Z-score in assay [2] was 1.09 (inactive).

In the case of `O=C(N1CCCCC1)[C@@]1(CCS(=O)(=O)c2ccccc2)COC(c2ccc(OCCCO)cc2)=N1`, the composite z-score in [1] turned out to be 0.107; in [3], 0.289; in assay [4], 0.207; in assay [5], 0.582; in assay [6] it was 2.66; in assay [7], 0.729. Further, the composite z-score in assay [8] turned out to be 1.31; in assay [9] it was 0.225; in assay [10], 1.1. Also, the composite Z-score in assay [2] is 0.674 (inactive).

Consider `C=C(C)C1CCC(C(O)C2C=CC3C(=O)N(C)C(=O)C3N2N2CCCCC2)CC1` (stereo not given), for which the composite z-score in assay [1] came out at 0.735; in [3], 0.223; in assay [4], 0.0598; in assay [5], 0.514; in assay [6], 2.03; in assay [7] it was 0.386. The composite z-score is 1.29 in [8], 1.24 in assay [9] and 1.12 in assay [10]. The composite Z-score in assay [2] is 0.172 (inactive).

Take `COC(=O)[C@@]1(Cc2ccc(OC)cc2)[C@H]2c3cc(C(=O)N4CCCC4)n(Cc4c(-c5ccccc5)noc4C)c3C[C@H]2CN1C(=O)c1ccccc1`: the composite z-score in assay [1] is 0.634; in [3], 0.576; in assay [4], 0.251; in assay [5], 0.446; in [6] it was 3.24; in [7] it was 0.214. The composite z-score in assay [8] was 1.35; in assay [9], -0.748; in assay [10], 0.978. Moreover, the composite Z-score in [2] is 0.216 (inactive).
